The text below walks through data of PubChem BioAssay (EPA / NIEHS).

A short description of test [1]: ATG_NFI_CIS: Attagene CIS-FACTORIAL HepG2 Assay for human Nuclear Factor I (NFI) (AID 2282989). The settings on record: HepG2 cis-regulatory reporter, NFI response element transcription; actives raise or lower the signal. Summed up:
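Transient MRTU transfection of HepG2 → 24 h chemical dosing → total RNA, oligo(dT) RT → PCR, 6-FAM primer extension, HpaI cut → capillary electrophoresis. Endpoint fitted bidirectionally relative to DMSO.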

The target of test [2] is Myc proto-oncogene protein (Homo sapiens) (UniProt P01106). The experiment in a line: ATG_Myc_CIS: Attagene CIS-FACTORIAL HepG2 Assay for human Myelocytomatosis (Myc) Proto-Oncogene Transcription Factor (AID 2282990). The settings on record: HepG2, Attagene cis-reporter transcription factor activity; actives raise or lower the signal. The gist of the method:
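HepG2, transient MRTU transfection (cis promoters, endogenous TFs); 24 h dosing; TriZol RNA → oligo(dT) RT → PCR → 6-FAM primer extension → HpaI cut → CE. Bidirectional fit vs DMSO.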

The nature of test [3]: ATG_NRF2_ARE_CIS: Attagene CIS-FACTORIAL HepG2 Assay for human Nuclear Factor Erythroid 2 Related Factor 2 (NFR2) response to Antioxidant Response Elements (ARE) (AID 2282992).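 As to AC50: reporter mRNA level measured by RT-PCR and capillary electrophoresis fluorescence.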 The note with it: HepG2 Attagene ARE/NRF2 reporter, transcription factor activity; actives raise or lower the signal. Summed up:
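HepG2 cells transiently transfected with multiplexed cis-regulated reporter transcription units measure endogenous transcription factor activity. Reporter mRNA at 24 h is quantified by RT-PCR, fluorescent labelling and capillary electrophoresis, with bidirectional fitting relative to DMSO.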

The nature of test [4]: ATG_Oct_MLP_CIS: Attagene CIS-FACTORIAL HepG2 Assay for human Octamer-Binding Transcription Factor (Oct) (AID 2282993). The note with it: HepG2 Attagene cis-factorial Oct reporter, mRNA; actives raise or lower the signal. The gist of the method: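 Transient MRTU transfection of HepG2 → 24 h compound treatment → RNA isolation, reverse transcription, PCR → 6-FAM primer extension, HpaI digest → capillary electrophoresis. Activity fitted both directions against DMSO.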

Test [5] has as its target Cellular tumor antigen p53 (Homo sapiens) (UniProt P04637). Put plainly: ATG_p53_CIS: Attagene CIS-FACTORIAL HepG2 Assay for human p53 Transcription Factor (AID 2282994). The note with it: HepG2 p53 cis-element reporter, Attagene mRNA; actives raise or lower the signal. The gist of the method: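 HepG2 cells transiently transfected with multiplexed cis-regulated reporter transcription units read endogenous TF activity. After 24 h compound exposure, reporter mRNA was quantified by RT-PCR, fluorescent labelling, HpaI digestion and capillary electrophoresis; bidirectional fits versus DMSO baseline.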

The nature of test [6]: BSK_3C_TissueFactor: BioMAP Diversity Plus: 3C Assay for Tissue Factor Biomarker Activity (AID 2282997). The settings on record: BioMAP 3C HUVEC, tissue factor biomarker readout; actives raise or lower the signal. The gist of the method: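 HUVEC were treated 24 h, then surface tissue factor measured by ELISA and fitted bidirectionally against DMSO. Parallel SRB total-protein staining assessed overt cytotoxicity at the same time point.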

Test [7] can be described thus: BSK_3C_uPAR: BioMAP Diversity Plus: 3C Assay for Urokinase-type plasminogen activator receptor (uPAR) Biomarker Activity (AID 2282998). The settings on record: BioMAP 3C HUVEC, uPAR biomarker ELISA; actives raise or lower the signal. Summed up:
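ELISA readout of uPAR on human vascular endothelium (umbilical vein primary cells), taken 24 h after chemical dosing. Increases and decreases are both fitted relative to DMSO vehicle.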
On the technique in general: In an ELISA, binding on a coated surface is turned into a signal by an enzyme label.

A short description of test [8]: BSK_3C_VCAM1: BioMAP Diversity Plus: 3C Assay for Vascular cell adhesion molecule 1 (VCAM1) Biomarker Activity (AID 2282999). The settings on record: BioMAP 3C HUVEC, VCAM1 ELISA, cytokine-stimulated; actives raise or lower the signal. Summed up: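 Endothelial cells from human umbilical vein are treated with test chemical. At 24 h, VCAM-1 is measured by ELISA, and responses in either direction are fitted relative to DMSO.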

Test [9] can be described thus: ATG_NF_kB_CIS: Attagene CIS-FACTORIAL HepG2 Assay for human Nuclear Factor Kappa B (NF-kB) (AID 2282991). The note with it: HepG2 Attagene cis-factorial NF-kB reporter mRNA; actives raise or lower the signal. Summed up:
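After 24 h compound incubation, transfected HepG2 cells yield total RNA; reporter cDNA is PCR-amplified, end-labelled with 6-FAM, HpaI-digested and analysed on a genetic analyser. Endogenous factor activity, DMSO-referenced bidirectional fit.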

Values joined by “and” are separate entries in the source; they are usually repeats but may differ in a detail not shown here. Equal values may be shown once. Some structures have more than one record in an assay (separate samples or runs), and their calls can disagree. Active and inactive are the calls of the source. The calls were made as follows: active = hit-call score of the fitted dose curve at least 0.9, where 1 is the maximum; inactive = score below 0.9.

Cellular tumor antigen p53 (Homo sapiens), sequence (P04637 whole entry, looked up): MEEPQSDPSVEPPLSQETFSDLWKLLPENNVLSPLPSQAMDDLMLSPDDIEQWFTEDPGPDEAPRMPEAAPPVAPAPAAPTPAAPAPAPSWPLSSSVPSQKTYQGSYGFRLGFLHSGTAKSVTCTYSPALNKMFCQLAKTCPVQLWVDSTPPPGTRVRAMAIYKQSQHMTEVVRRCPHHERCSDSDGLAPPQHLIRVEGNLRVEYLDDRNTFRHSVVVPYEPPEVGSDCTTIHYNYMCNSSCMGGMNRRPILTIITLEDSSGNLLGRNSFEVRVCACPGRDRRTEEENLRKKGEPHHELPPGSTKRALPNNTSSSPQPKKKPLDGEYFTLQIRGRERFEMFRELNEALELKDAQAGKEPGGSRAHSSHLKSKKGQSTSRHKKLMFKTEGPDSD
Myc proto-oncogene protein (Homo sapiens), sequence (P01106 whole entry, looked up): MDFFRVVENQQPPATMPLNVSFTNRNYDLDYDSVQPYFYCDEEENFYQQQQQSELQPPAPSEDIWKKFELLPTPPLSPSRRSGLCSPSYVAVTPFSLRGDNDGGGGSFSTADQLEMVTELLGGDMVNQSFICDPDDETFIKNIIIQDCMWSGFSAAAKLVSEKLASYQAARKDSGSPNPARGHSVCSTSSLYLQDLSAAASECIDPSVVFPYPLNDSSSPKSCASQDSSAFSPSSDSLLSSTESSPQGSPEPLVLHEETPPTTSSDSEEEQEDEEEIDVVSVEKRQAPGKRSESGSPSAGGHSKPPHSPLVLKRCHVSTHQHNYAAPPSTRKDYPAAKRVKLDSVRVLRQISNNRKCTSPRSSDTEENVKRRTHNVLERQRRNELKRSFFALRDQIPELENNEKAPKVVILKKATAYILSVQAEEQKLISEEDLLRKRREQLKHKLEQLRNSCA

A word on the AC50: it is the midpoint of the concentration-response curve, whichever way the signal moves. For `O=C(Nc1ccc(Cl)c(Cl)c1)c1cc(Cl)cc(Cl)c1O`, the molecule was classed as inactive in test [1] and in [2]. Further, the AC50 in test [3] is 0.522 µM (active); in test [4], 1.11 µM (active); in test [5], 10.9 µM (active).
As for `CCCCCC(C)OC(=O)COc1ccc(Cl)c2cccnc12` (configuration not stated), the molecule was called inactive in test [1], in test [2] and in test [5]. The AC50 in test [3] was 42.4 µM (active).
As for `CN(C)CCOC(c1ccccc1)c1ccccc1`, the result in test [2], in [6], in test [7] and in test [8] was inactive.
`O=C1OC2(c3ccccc31)c1cc(I)c(O)c(I)c1Oc1c2cc(I)c(O)c1I`: the molecule was called inactive in [1], in [2], in test [3], in test [4] and in test [5]. Further, the figures for the AC50 in test [6], in test [7] and in [8] were 12 µM (active), 5.04 µM (active) and 12 µM (active), respectively.
Take `CN(Cc1cnc2nc(N)nc(N)c2n1)c1ccc(C(=O)N[C@@H](CCC(=O)O)C(=O)O)cc1`: the molecule was called inactive in test [1], in test [2], in [3], in test [4], in test [6] and in test [7]. Besides, the outcome in [8] was inactive.
Consider `COC1=CC(=O)C[C@@H](C)[C@]12Oc1c(Cl)c(OC)cc(OC)c1C2=O`, for which the outcome in test [1], in test [2], in [3], in test [7] and in test [8] was inactive. Also, the AC50 in [9] is 25.6 µM (active).
With `Cc1ccc(S(=O)(=O)O)cc1`, the result in test [1], in test [2], in test [3], in test [4] and in [5] was inactive.
Turning to `CCCCCCCCCCCC(=O)O`, the outcome in test [1], in test [2], in test [3] and in test [4] was inactive. In addition, the half-maximal activity concentration (AC50) in test [3] is 100 µM (active); in [4], 90.6 µM (active).
Regarding `CCC(C)c1nccnc1OC` (configuration not stated), the outcome in [1], in [2], in [3], in test [4] and in test [5] was inactive.
In the case of `NNC(=O)CCCCC(=O)NN`, the outcome in test [1], in test [2], in test [3] and in test [4] was inactive.
Take `CCCCCCCCCCCCCCCC(=O)OC`: the outcome in test [1], in [2], in test [3], in test [4] and in test [5] was inactive.
Take `CCN(CC)CC`: the molecule was called inactive in [1], in test [2], in [3], in test [4] and in test [5].
In the case of `O=C1NS(=O)(=O)c2ccccc21`, the molecule was classed as inactive in test [1], in test [2], in [3], in test [4], in test [7] and in test [8].
For `CCCCC(CC)C(=O)O` (configuration not stated), the outcome in test [1], in [2], in test [3], in test [4], in test [7] and in test [8] was inactive.
With `Oc1c(Cl)cc(Cl)cc1Sc1cc(Cl)cc(Cl)c1O`, the call in [1], in test [2] and in test [5] was inactive. The concentration at half-maximal activity (AC50) was 3 µM (active) in test [3]; 3.57 µM (active) in test [4]; 22.2 µM (active) and 21 µM (active) in test [6]; 3.97 µM (active) and 7.82 µM (active) in [7]; 31.3 µM (active) and 28.6 µM (active) in [8].
Take `CCCCCCCCCCCCOS(=O)(=O)O`: the result in [6], in [7] and in [8] was inactive.
Take `NS(=O)(=O)O`: the call in test [1], in test [2], in test [3] and in test [5] was inactive.
For the molecule `CC(C)(C)c1ccc(O)c(O)c1`, the call in test [1], in test [2], in test [9], in test [4], in [5] and in [7] was inactive. Further, the AC50 in test [8] is 20 µM (active).
`Cc1ccc(C)c(S(=O)(=O)O)c1`: the result in test [1], in test [2], in [3], in test [4] and in test [5] was inactive.
As for `O=C(c1ccccc1)c1ccccc1`, the molecule was called inactive in [2], in [4], in test [5], in [7] and in test [8]. In addition, in [5], the AC50 was 168 µM (active).
Take `CNNCc1ccc(C(=O)NC(C)C)cc1`: the outcome in test [1], in test [2], in [3], in [4] and in test [5] was inactive.
Turning to `Cc1ccccc1OCC(=O)O`, the call in test [1], in [2] and in test [3] was inactive.
With `COCN(COC)c1nc(N(COC)COC)nc(N(COC)COC)n1`, the result in test [1], in test [2], in [3], in test [4], in test [5] and in [6] was inactive. Also, the outcome in [7] and in test [8] was inactive.
Take `O=C(Nc1cccc([N+](=O)[O-])c1)c1cc2ccccc2cc1O`: the call in test [1], in [2], in [4] and in test [5] was inactive. In [3], the AC50 was 1.37 µM (active).
`Nc1ccn([C@@H]2O[C@H](CO)[C@@H](O)C2O)c(=O)n1` (some centres not stated): the molecule was classed as inactive in [1], in test [2] and in test [3].
Take `CS(=O)(=O)c1ccc([C@@H](CC2CCCC2)C(=O)Nc2cnccn2)cc1Cl`: the AC50 in test [2] was 165 µM (active); in test [4], 122 µM (active). Besides, the molecule was classed as inactive in test [5], in test [6], in test [7] and in [8].
Take `O=C(CCCN1CCC(O)(c2ccc(Cl)cc2)CC1)c1ccc(F)cc1`: the outcome in test [2] and in test [8] was inactive. For the same molecule, the AC50 in test [5] was 46.2 µM (active); in [7], 20 µM (active).
On to `Oc1c(Cl)ccc(Cl)c1Cl`, for which the result in test [1], in test [2], in test [3], in test [4] and in test [5] was inactive.
As to `Cc1[nH]nc2c1N=C(c1ccccc1Cl)c1cc([N+](=O)[O-])ccc1N2`, the AC50 in test [1] is 0.554 µM (active); in test [2], 0.353 µM (active); in [3], 19.8 µM (active); in test [7], 4.73 µM (active); in [8], 3.03 µM (active). The result in [4] was inactive.
For `CCCCCCCCCCCCCCC`, the molecule was called inactive in [1], in test [2], in test [9], in test [3], in test [7] and in [8].
`CC(C)c1c(C(=O)Nc2ccccc2)c(-c2ccccc2)c(-c2ccc(F)cc2)n1CC[C@@H](O)C[C@@H](O)CC(=O)O`: the result in [2] and in test [4] was inactive.
